Reference: PubChem BioAssay
Unmarked numbers belong to inactive results. The source made the active and inactive calls. Rule as the data show it, unless noted: active = inhibition above about 44%; inactive = the rest.

How the values were obtained:
[1] = StAR promoter reporter inhibitors, counter-screen for LRH-1 inverse agonist project, cell-based, luminescence, high throughput (AID 651611; in the data active = inhibition above about 28%); details: StAR promoter luciferase reporter counterscreen, at 3.6 µM, active compounds read high
[2] = target: Nuclear receptor subfamily 5 group A member 2 (Homo sapiens) (UniProt O00482); experiment: NR5A2 activity suppression in reporter cells – cell-based, luminescence, confirmation (AID 651613; in the data active = inhibition above about 42%;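 also: HEK293T cells co-transfected with LRH-1 and StAR promoter luciferase reporter; 0% = vehicle wells and 100% = parental cells lacking receptor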); details: cell-based LRH-1 luciferase reporter, inverse agonism; at 3.6 µM; active compounds read high
Chain of Nuclear receptor subfamily 5 group A member 2 (Homo sapiens) (O00482 whole entry, looked up): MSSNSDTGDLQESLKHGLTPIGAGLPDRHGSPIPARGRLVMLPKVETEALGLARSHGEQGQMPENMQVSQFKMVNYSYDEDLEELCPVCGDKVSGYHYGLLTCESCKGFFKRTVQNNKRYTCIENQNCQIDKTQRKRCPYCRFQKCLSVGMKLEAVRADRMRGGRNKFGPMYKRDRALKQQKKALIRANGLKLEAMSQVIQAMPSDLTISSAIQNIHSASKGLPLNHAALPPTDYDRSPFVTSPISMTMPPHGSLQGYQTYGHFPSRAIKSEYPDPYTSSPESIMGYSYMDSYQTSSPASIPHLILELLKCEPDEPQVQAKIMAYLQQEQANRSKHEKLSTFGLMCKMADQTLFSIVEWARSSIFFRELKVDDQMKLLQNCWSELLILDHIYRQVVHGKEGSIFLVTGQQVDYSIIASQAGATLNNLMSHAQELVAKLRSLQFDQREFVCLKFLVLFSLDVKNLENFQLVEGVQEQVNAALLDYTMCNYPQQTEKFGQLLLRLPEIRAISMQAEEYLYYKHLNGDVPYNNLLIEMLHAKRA

[3] = target: Steroidogenic factor 1 (Homo sapiens) (UniProt Q13285); experiment: inverse agonism at SF1 nuclear receptor – cell-based, luminescence, high throughput, counter-screen for LRH-1 inverse agonist project (AID 651614); details: cell-based SF1 luciferase reporter, at 3.6 µM, active compounds read high;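 also: cells cotransfected with StAR promoter reporter and SF1 expression vector; 0% = vehicle on cells with receptor and 100% = vehicle on cells lacking receptor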
Chain of Steroidogenic factor 1 (Homo sapiens) (Q13285 whole entry, looked up, the tested form may be a part): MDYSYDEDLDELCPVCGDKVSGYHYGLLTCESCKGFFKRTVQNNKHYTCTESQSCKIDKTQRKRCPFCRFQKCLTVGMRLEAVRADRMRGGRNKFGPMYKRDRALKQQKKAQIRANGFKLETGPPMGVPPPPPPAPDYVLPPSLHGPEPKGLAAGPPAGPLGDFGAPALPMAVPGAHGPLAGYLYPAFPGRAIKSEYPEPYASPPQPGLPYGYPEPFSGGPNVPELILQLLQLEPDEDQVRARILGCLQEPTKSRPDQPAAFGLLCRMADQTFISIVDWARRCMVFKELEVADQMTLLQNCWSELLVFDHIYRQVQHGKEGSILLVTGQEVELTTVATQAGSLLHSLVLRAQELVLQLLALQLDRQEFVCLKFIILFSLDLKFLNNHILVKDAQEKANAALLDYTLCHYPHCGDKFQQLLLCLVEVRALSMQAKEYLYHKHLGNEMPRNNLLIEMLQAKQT

[4] = compounds suppressing VP16-driven luciferase signal – cell-based, luminescence, high throughput, counter-screen for LRH-1 inverse agonist project (AID 651615; in the data active = inhibition above about 33%); details: Gal4-VP16 luciferase reporter cells, at 3.6 µM, active compounds read high

Compound | inhibition [1] | inhibition [2] | inhibition [3] | inhibition [4]
O=c1[nH]c(Nc2ccc3c(c2)OCCO3)nnc1Cc1ccccc1 | 0.14% | 59.5% (active) | 37.8% | -12.8%
Cc1nc2cc(N3CCCCC3)c(NC(=O)c3cccnc3)cc2c(=O)n1Cc1ccccc1 | 10.7% | 57.6% (active) | 57.2% (active) | -17%
Cc1onc(NC(=O)c2ccc([N+](=O)[O-])o2)c1Br | 4.26% | 64.9% (active) | 58.4% (active) | -9.49%
CCOc1ccc(C(=O)c2cc([N+](=O)[O-])ccc2Cl)cc1 | 12.6% | 42.3% (active) | 39.5% | -1.79%
COc1ccc(CCNC(=O)CSc2nc3[nH]ncc3c(=O)n2-c2ccccc2Br)cc1OC | 5.86% | 57.3% (active) | 43.1% (active) | -2.5%
O=C(COc1cc2oc(=O)cc(-c3ccccc3)c2cc1Cl)NCCN1CCOCC1 | 10.4% | 40.5% | 35.4% | -2.31%
CC1CCCC(C)N1C(=O)COC(=O)Cc1ccc(Cl)cc1 (stereo unspecified) | -5.45% | 51.2% (active) | 41.8% | 0.05%
Cc1ccc(NC(=O)CSc2ccc3c(c2)OCCO3)c(O)c1 | 11.1% | 54.6% (active) | 46.5% (active) | 35.5% (active)
CCC(NC(=O)c1cc(COc2cc(C)c(Cl)c(C)c2)on1)c1ccncc1 (stereo unspecified) | 0.99% | 52.5% (active) | 50.9% (active) | 8.52%
O=C(Cc1cccs1)N/N=C\c1ccc([N+](=O)[O-])s1 | 12.1% | 64.9% (active) | 56.4% (active) | 12.6%
CN(C)c1ccc(CN(C(=O)C2COc3ccccc3O2)C2CCS(=O)(=O)C2)cc1 (stereo unspecified) | 3.73% | 35.1% | 39.1% | 1.92%
c1ccc(-c2nc(NCC3CCCO3)c3oc4ccccc4c3n2)cc1 (stereo unspecified) | -0.47% | 38.2% | 39.8% | -17.1%
O=C(OCC(=O)N1CCN(C(=O)COC(=O)c2ccc(O)cc2O)CC1)c1ccc(O)cc1O | 14.4% | 61% (active) | 61.2% (active) | 3.8%
Cc1cccc(NC(=O)CSc2nc3[nH]ncc3c(=O)[nH]2)c1C | 11.6% | 56.4% (active) | 52.2% (active) | -4.74%
COCCn1c(SCC(=O)Nc2ccc(NC(C)=O)cc2)nc2ccccc2c1=O | 17% | 57.9% (active) | 52% (active) | 2.35%
CC(=O)Nc1cccc(-c2cc(NC=O)c3ncc(-c4cccc(C(C)=O)c4)n3c2)c1 | 29.1% (active) | 57.6% (active) | 53.2% (active) | -34.5%
Nc1cccc2nc3ccccc3cc12 | 21.7% | 104% (active) | 55.1% (active) | 92.2% (active)
CSc1nc(SCC(=O)NCc2ccco2)c2c3c(sc2n1)COC(C)(C)C3 | 6.43% | 54.7% (active) | 57.6% (active) | 3.39%
O=C(NCc1ccc2c(c1)OCO2)c1nn(-c2ccccc2)c(=O)c2ccccc12 | 4.72% | 52.2% (active) | 53.3% (active) | -2.13%
CC(C)C(=O)N1CCN(c2ccccc2NC(=O)c2ccc([N+](=O)[O-])o2)CC1 | 10.9% | 59.1% (active) | 42.2% | 25%
CCOc1ccc(NC(=O)COC(=O)c2ccc3c(c2)OCCO3)cc1 | 14% | 57.6% (active) | 51.9% (active) | -12.9%
O=C(CSc1nnc(CNC(=O)c2c(F)cccc2F)o1)Nc1ccc2c(c1)OCCO2 | 9.56% | 44.6% (active) | 54.6% (active) | -8.58%
CCCCNC(=O)COC(=O)c1c2c(nc3ccccc13)/C(=C/c1cccs1)CC2 | 11.2% | 58% (active) | 26.4% | 37.3% (active)
CC(O)(c1cccc(F)c1)c1nc(-c2ccc(S(C)(=O)=O)cc2)cs1 (stereo unspecified) | 2.43% | 48.7% (active) | 44.9% (active) | -6.85%
